# Experimental data: PubChem BioAssay
# Calls of active or inactive are those of the source.
# Experiments:
# Albumin (Bos taurus) = Albumin (Bos taurus) (UniProt P02769); assay: compounds binding labelled BSA control protein – biochemical, small-molecule microarray, Alexa647 label, 635/667 nm fluorescence, artefact control for SMM control protein annotation, profiling panel (AID 1118); conditions: BSA-A647 binding, fluorescence 635 nm, higher = more signal;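 further: score merges 667 nm emission intensity and signal-to-noise per printed compound spot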
# Albumin (Bos taurus), sequence (P02769 whole entry, looked up): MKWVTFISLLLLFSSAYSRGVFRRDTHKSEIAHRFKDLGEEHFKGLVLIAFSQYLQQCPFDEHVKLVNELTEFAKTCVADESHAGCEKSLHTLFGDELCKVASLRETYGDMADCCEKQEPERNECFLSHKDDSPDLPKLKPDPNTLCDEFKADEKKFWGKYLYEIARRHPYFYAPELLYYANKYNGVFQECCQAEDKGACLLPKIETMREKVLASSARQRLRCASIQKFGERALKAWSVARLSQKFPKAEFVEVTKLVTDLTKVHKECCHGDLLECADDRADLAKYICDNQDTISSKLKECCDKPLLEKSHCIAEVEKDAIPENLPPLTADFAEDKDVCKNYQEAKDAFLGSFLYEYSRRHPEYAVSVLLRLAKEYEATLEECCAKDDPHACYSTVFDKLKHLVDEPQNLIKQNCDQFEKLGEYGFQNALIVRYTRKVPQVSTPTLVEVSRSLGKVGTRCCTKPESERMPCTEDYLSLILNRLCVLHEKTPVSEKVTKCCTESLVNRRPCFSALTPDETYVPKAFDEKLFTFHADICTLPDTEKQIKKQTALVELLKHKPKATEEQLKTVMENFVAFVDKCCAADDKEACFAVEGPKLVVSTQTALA
# [1] = probe aXIP binding to arrayed compounds – biochemical, NeuroSMM set, 635/667 nm fluorescence, primary screen (AID 1119); conditions: small-molecule microarray, higher = more signal, called active from +8 up or from −8 down;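 further: probe is the protein aXip251-270 applied at 1 µg/mL to compound-printed slides; binding of probe to printed compounds measured as 667 nm fluorescence plus signal to noise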
# [2] = probe aNOTCH3 binding on compound microarray – biochemical, small-molecule microarray, 635/667 nm fluorescence, primary screen (AID 1120); conditions: higher = more signal;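 further: probe is a biotin-tagged antibody raised against NOTCH3 rather than NOTCH3 protein; score merges spot fluorescence near 667 nm with spot signal to noise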
# [3] = probe aNOTCH2 binding on compound microarray – biochemical, small-molecule microarray, 635/667 nm fluorescence, primary screen (AID 1121); conditions: higher = more signal;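 further: score merges feature fluorescence read at 667 nm with its signal to noise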
# [4] = target: Carbonic anhydrase 2 (Homo sapiens) (UniProt P00918); assay: compounds binding carbonic anhydrase 2 – biochemical, small-molecule microarray, Alexa647-labelled CAII, profiling panel (AID 1122); conditions: CAII-A647 binding fluorescence, higher = more signal
# [5] = COS7 lysate on small-molecule microarray, probe aHis, 635 nm (AID 1123); conditions: COS7 cell lysate, fluorescence, higher = more signal;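 further: z-score combines 667nm fluorescence intensity with signal-to-noise per printed compound spot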
# [6] = probe aLAP1 signal on lysate-treated microarray – cell lysate, small-molecule microarray, COS7 lysate, primary screen (AID 1124); conditions: probe aLAP1, fluorescence, higher = more signal;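 further: lysate comes from COS7 cells expressing LAP1 and is applied at 0.3 µg/mL; score merges spot fluorescence near 667 nm with signal-to-noise over triplicate slides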
# Sam68 (KHDRBS1) = assay: compounds binding KHDRBS1 protein – biochemical, small-molecule microarray, 635 nm fluorescence, primary screen (AID 1125); conditions: higher = more signal;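 further: score merges 667 nm channel intensity with signal to noise over triplicate slides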
# [7] = test system: Chordin-like protein 2 (CHRDL2); assay: compounds binding chordin-like 2 – biochemical, small-molecule microarray, 635 nm fluorescence, primary screen (AID 1126); conditions: fluorescence 635 nm, higher = more signal;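 further: printed compound slides probed with Chrdl2 protein at 4 µg/mL for 1 h at 4 C; score merges 667 nm emission intensity with signal to noise over three replicate slides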
# [8] = target: Concanavalin-A (Canavalia ensiformis) (UniProt P02866); assay: compounds binding concanavalin A lectin – biochemical, small-molecule microarray, Alexa647 label, 635 nm, artefact control for SMM control protein annotation, primary screen (AID 1127); conditions: ConA-A647 binding fluorescence, higher = more signal;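 further: z combines 667 nm emission intensity with signal-to-noise across three replicate slides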
# Concanavalin-A (Canavalia ensiformis), sequence (P02866 whole entry, looked up): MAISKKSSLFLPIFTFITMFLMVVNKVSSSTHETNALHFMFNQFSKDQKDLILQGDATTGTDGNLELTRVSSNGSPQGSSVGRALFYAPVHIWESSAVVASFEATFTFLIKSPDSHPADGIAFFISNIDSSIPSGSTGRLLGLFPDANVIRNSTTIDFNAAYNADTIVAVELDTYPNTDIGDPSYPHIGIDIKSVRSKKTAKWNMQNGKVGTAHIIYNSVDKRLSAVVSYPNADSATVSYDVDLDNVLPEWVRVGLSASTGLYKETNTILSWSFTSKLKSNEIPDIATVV
SMILES,composite z-score (Albumin (Bos taurus)),composite Z-score [1],composite z-score [2],composite z-score [3],composite z-score [4],composite z-score [5],composite z-score [6],composite z-score (Sam68 (KHDRBS1)),composite z-score [7],composite z-score [8]
C=CCOC(=O)[C@H]1[C@@H]2C(=O)O[C@@H](c3ccccc3)[C@@H](c3ccccc3)N2[C@@H](c2ccc(OCCOC(=O)[C@@H]3C[C@@H]4C(=O)N[C@@H](CCCCN(C)C)C(=O)N4[C@@H]3c3ccc(O)cc3)cc2)[C@]12C(=O)Nc1ccc(I)cc12,-0.342,0.711 (inactive),-0.0111,-0.18,0.574,1.66,0.278,1.3,1.24,1.15
CCOC(=O)C[C@H]1[C@H](OC(=O)c2cc3ccccc3oc2=O)[C@@H](NC(=O)C2CCCCC2)c2cc(OCCCO)ccc2N1C(=O)c1ccccc1,0.266,-0.275 (inactive),0.281,-0.0482,0.274,0.112,-0.0802,1.04,0.438,0.282
CC(C)(C)OC(=O)CC[C@]1(C(=O)NCC(O)CO)COC(c2ccc(OCCCO)cc2)=N1 (stereo not given in full),0.693,0.0333 (inactive),0.0425,-0.106,0.828,2.68,-0.45,0.949,-1.53,0.504
CC(C)(C)OC(=O)CC[C@@]1(C(N)=O)N=C(c2ccc(OCCCO)cc2)O[C@@H]1c1ccccc1,0.604,-0.327 (inactive),0.3,0.011,0.758,2.99,0.26,1.3,-0.796,0.722
COc1cc2c(cc1O)C=[N+](Cc1cccc(OC(F)(F)F)c1)CC2,0.828,0.0714 (inactive),-0.0879,-0.172,0.61,-0.784,0.173,-0.933,0.156,-0.27
Cc1ccc(C(C)CC(O)C2C=CC3C(=O)N(c4ccccc4)C(=O)C3N2Nc2ccc([N+](=O)[O-])cc2)o1 (stereo not given),0.861,-0.608 (inactive),0.222,0.0129,0.788,1.96,0.67,1.32,0.595,0.977
O=C1OCCC=C[C@H]2OC34C=CCN(CCN5CCOCC5)C(=O)[C@H]3N(CCCCCCO)C(=O)[C@@H]4C12 (stereo not given in full),-0.274,1 (inactive),-0.274,-0.167,0.844,0.1,0.133,-0.614,-0.592,0.0309
C=CC[C@@]1(C(=O)N(C)C)N=C(c2ccc(OCCCO)cc2)O[C@@H]1c1ccccc1N=[N+]=[N-],0.757,0.149 (inactive),0.37,0.209,0.588,3.01,1.2,1.3,-0.344,1.18
C=CCOC(=O)[C@H]1[C@@H]2C(=O)O[C@@H](c3ccccc3)[C@@H](c3ccccc3)N2[C@@H](c2ccc(OCCOC(=O)[C@H]3C[C@H]4C(=O)N[C@@H](CC(C)C)C(=O)N4[C@H]3c3ccc(O)cc3)cc2)[C@]12C(=O)Nc1ccc(I)cc12,-0.262,0.672 (inactive),0.17,-0.117,0.597,1.77,0.818,1.28,1.37,1.16
O=C1C2C=CC(C(O)C(c3ccccc3)c3ccccc3)N(n3cnnc3)C2C(=O)N1Cc1ccccc1 (stereo not given),0.057,0.0479 (inactive),0.116,-0.0294,0.635,2.61,0.599,1.3,0.121,1.07
CCOC(=O)[C@H]1CC=C2CC1C(=O)N1CCC[C@@H]1[C@@H]2O[Si](C)(C)C(C)(C)C (stereo not given in full),-0.0458,0.131 (inactive),-0.213,-0.161,-0.386,0.168,-0.407,-0.0813,-0.287,-2.28
C=C/C=C/[C@H]1C(=C)CN([C@@H](Cc2ccccc2)C(=O)OC)[C@@H]1[C@H](O)Cc1ccccc1,-0.668,-0.624 (inactive),-0.235,-0.195,-0.174,0.25,0.161,-0.24,-0.0454,-0.243
COC(=O)[C@@]1(Cc2ccc(F)cc2)[C@H]2c3cc(C(=O)N(C)C)n(CC4CC4)c3C[C@H]2CN1C(=O)c1ccccc1,1.02,-0.0191 (inactive),1.65,0.904,0.773,3.27,0.698,1.35,-0.542,1.1
CCOC(=O)C[C@H]1[C@H](OC(=O)c2ccc(C(=O)c3ccccc3)cc2)[C@@H](NC(=O)c2ccc(-c3ccccc3)cc2)c2cc(OCCCO)ccc2N1C(=O)c1ccccc1,0.0256,2.04 (inactive),-0.0411,-0.11,0.0733,1.31,0.032,1.31,0.303,0.989
C=CCNC(=O)[C@H]1[C@@H]2C(=O)O[C@@H](c3ccccc3)[C@@H](c3ccccc3)N2[C@@H](c2ccccc2OCCO)[C@]12C(=O)Nc1ccc(C#CC3=CCCCC3)cc12,0.039,1.86 (inactive),0.0942,-0.148,0.0836,1.19,1.37,1.29,0.495,1.02
CCCC[C@@H]1C[C@H]1[C@@H](NC(=O)c1ccco1)c1ccc(C(=O)OC)cc1,0.623,0.224 (inactive),-0.0967,-0.11,0.39,0.792,0.187,0.0166,0.0374,-0.112

SMILES,composite z-score (Albumin (Bos taurus)),composite Z-score [1],composite z-score [2],composite z-score [3],composite z-score [4],composite z-score [5],composite z-score [6],composite z-score (Sam68 (KHDRBS1)),composite z-score [7],composite z-score [8]
C=CCOC(=O)[C@H]1[C@@H]2C(=O)O[C@@H](c3ccccc3)[C@@H](c3ccccc3)N2[C@@H](c2ccc(OCCOC(=O)[C@H]3C[C@H]4C(=O)N5CCC[C@H]5C(=O)N4[C@H]3c3ccc(O)cc3)cc2)[C@]12C(=O)Nc1ccccc12,-1.36,0.171 (inactive),0.141,-0.0928,0.576,2.25,0.793,1.32,1.25,1.11
CC(C)(C)OC(=O)CC[C@]1(C(=O)O)N=C(c2ccc(OCCCO)cc2)O[C@H]1c1ccccc1N=[N+]=[N-],0.82,0.653 (inactive),0.786,0.473,0.838,2.95,0.781,0.889,0.0588,0.663
CN(C)CCCNC(=O)[C@@]1(C)c2ccccc2C(=O)N(Cc2cc(F)cc(C(F)(F)F)c2)[C@H]1c1ccc(CO)cc1,0.56,0.101 (inactive),-0.159,-0.0895,0.769,-0.065,0.457,0.303,-1.66,-0.282
O=C1OCC=C[C@H]2OC34C=CCN(CCN5CCOCC5)C(=O)[C@H]3N(CCCO)C(=O)[C@@H]4[C@@H]12 (stereo not given in full),0.416,0.103 (inactive),-0.206,-0.122,-0.0692,0.357,-0.126,0.356,0.0732,0.551
CCOC1=C2C(CN(S(=O)(=O)c3ccc(C)cc3)C2c2ccc(C)cc2)C2C(=O)N(c3ccccc3)C(=O)C2C1 (stereo not given),0.453,0.0045 (inactive),0.24,-0.0665,0.676,1.58,0.377,0.814,0.479,0.654
CN1C(=O)C2C=CC(C(O)c3cc(C(F)(F)F)cc(C(F)(F)F)c3)N(N3CCCCC3)C2C1=O (stereo not given),0.712,2.11 (inactive),0.0488,-0.0467,0.551,1.79,-0.33,1.08,-0.672,0.768
CCC(CC)C(O)C1C=CC2C(=O)N(C)C(=O)C2N1Nc1ccccc1 (stereo not given),0.333,-0.574 (inactive),0.149,-0.05,0.652,2.5,0.515,1.07,-0.237,1.2
CN1C(=O)C2C=CC(C(O)C3CC=CCC3)N(NC(=O)OC(C)(C)C)C2C1=O (stereo not given),1.03,3.41 (inactive),0.178,-0.121,0.713,3.19,0.532,1.32,0.547,0.627
[N-]=[N+]=NCc1ccccc1[C@@H]1OC(c2ccc(OCCCO)cc2)=N[C@]1(CCS(=O)(=O)c1ccccc1)C(=O)NCCN1CCOCC1,0.899,1.31 (inactive),0.576,0.0476,0.634,2.86,0.623,1.3,0.207,1.1
COCCn1c(C(=O)N2CCCC2)cc2c1C[C@H]1CN(C(=O)c3ccccc3)[C@@](Cc3ccc(F)cc3)(C(=O)OC)[C@@H]21,1.02,2 (inactive),0.309,0.11,0.827,2.96,0.406,1.32,-0.364,1
Cc1ccc(S[C@]2(C(=O)NCCN3CCOCC3)CC(=O)N(Cc3ccccc3Cl)[C@@H]2c2ccc(CO)cc2)cc1,0.429,-0.0407 (inactive),-0.0362,-0.133,0.686,0.776,0.0897,-0.541,-1.2,-0.199
C=C(CCCC)C(=O)CC[C@H](OC(C)=O)c1cccc(OCCO)c1,-1.33,-0.126 (inactive),-0.224,-0.205,-0.361,-0.0995,-0.186,-0.11,-1.14,-0.502
C=CCN1C(=O)[C@@]2(O[C@@H](CCO)[C@H]([Si](C)(C)c3ccc(OC)cc3)[C@H]2C)c2cc(NC(=O)c3ccc(OC)cc3)ccc21,0.317,-0.265 (inactive),-0.0006,-0.0836,0.187,0.244,0.0327,1.18,0.927,1.03
CC(C)C[C@H]1NC(=O)[C@@]23C(=O)N[C@@H](Cc4ccccc4)C2[C@H](C)[C@@]2(C)O[C@H]2C3/C=C/C/C=C\CNC(=O)[C@H](Cc2ccccc2)NC1=O (stereo not given in full),-0.188,-0.311 (inactive),-0.0377,-0.115,0.254,0.19,-0.108,0.791,0.696,0.205
CC(C)N1C(=O)[C@@]2(Cc3ccccc31)c1ccccc1C(=O)N(C1CCCCC1)[C@H]2c1ccc(CO)cc1,-0.352,-0.0662 (inactive),0.0196,-0.174,0.156,1.59,0.779,0.819,0.78,0.842
CCN(CC)c1ccc(N2CC=CC34O[C@@H]5/C=C\CCC(C)OC(=O)C5[C@H]3C(=O)N(C(CO)C(C)C)[C@@H]4C2=O)cc1 (stereo not given in full),-0.451,0.211 (inactive),-0.222,-0.175,0.894,0.595,-0.387,0.213,-0.263,-1.77
